# MEKK2 mut-MEK5: signal of MEK5 binding to mutant human MEKK2 PB1 domain; bead flow cytometry, Alexa488-MEK5 binding to MEKK2 mutant; percent response, % at 10 µM; 290,000 tested, 0.35% active; AID 1530; in the data active means percent response above about 24%, passing the limit was not always enough
# Beta2AR agonist: human beta-2 adrenergic receptor agonism by FAP | P07550 | Am2.2-beta2AR cells, FAP receptor internalization, flow cytometry | response, % (concentration not given with the values) | 340,000 tested, 0.43% active | AID 504454;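 active means response above a set limit, near 3 SD of response in nonfluorescent compounds, cut at about 42% in these data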
# Target sequence (P07550 whole entry, looked up): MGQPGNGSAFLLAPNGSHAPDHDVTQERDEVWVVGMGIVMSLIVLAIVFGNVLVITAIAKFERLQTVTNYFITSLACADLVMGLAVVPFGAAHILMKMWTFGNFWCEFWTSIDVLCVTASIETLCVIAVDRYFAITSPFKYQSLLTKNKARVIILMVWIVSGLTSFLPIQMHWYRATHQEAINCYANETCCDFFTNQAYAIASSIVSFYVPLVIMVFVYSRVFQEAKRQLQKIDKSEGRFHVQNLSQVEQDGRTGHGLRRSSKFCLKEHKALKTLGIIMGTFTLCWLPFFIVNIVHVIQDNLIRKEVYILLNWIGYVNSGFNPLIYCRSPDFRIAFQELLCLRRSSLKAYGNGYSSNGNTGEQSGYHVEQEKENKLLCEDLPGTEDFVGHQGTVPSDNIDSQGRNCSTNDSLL
# MEKK2wt PB1 HTS: raises or lowers MEK5 binding to wildtype human MEKK2 PB1 domain; Q9Y2U5; bead flow cytometry, Alexa488-MEK5 binding to MEKK2 WT; actives lie on both sides; binding response (% of control), % at 10 µM; 290,000 tested, 1.1% active; AID 1531; in the data active means binding response below about 67% or above about 130%
# MEKK3 PB1 HTS: raises or lowers MEK5 binding to the human MEKK3 PB1 domain; Q99759; bead-based flow cytometry, Alexa488-MEK5 binding to MEKK3; actives lie on both sides; 0 = blocked by unlabeled MEK5, 100 = vehicle; binding response (% of control), % at 10 µM; 290,000 tested, 1.4% active; AID 1529;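 active means binding response more than 3 SD above or below the average of its plate-row segment, actives on both sides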;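 further: Alexa488 bead fluorescence after subtracting the streptavidin-only scavenger bead signal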
# GRK2 inh: inhibitors of human GRK2 displacing RNA aptamer | P25098 | bead flow cytometry, FAM-aptamer displacement from GRK2 | inhibition of aptamer binding, % at 10 µM | 330,000 tested, 0.59% active | AID 488847;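 active means inhibition of aptamer binding above 40%, roughly 3 SD of noise, on plates passing a quality check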;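 further: median bead fluorescence of bound FAM aptamer so fluorescent compounds give negative values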
# MEKK2wt confirm: raises or lowers MEK5 binding to wildtype human MEKK2, retest; shares compounds with MEKK3 PB1 HTS; bead flow cytometry, Alexa488-MEK5 binding to MEKK2 WT; actives lie on both sides; binding response (% of control), % at 10 µM; 5,900 tested, 2.4% active; AID 1892; in the data active means binding response below about 16% or above about 210%; inactive means in between
# MEKK2mut confirm: signal of MEK5 binding to mutant human MEKK2, retest; 5,900 tested, 2% active; AID 1893; percent response, % at 10 µM; bead flow cytometry, Alexa488-MEK5 binding to MEKK2 mutant; shares compounds with MEKK3 PB1 HTS; in the data active means percent response mostly above about 71%, no sharp cut-off; inactive means mostly below about 38%;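 further: higher means compound restores mutant binding toward wildtype level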
# MEKK3 confirm: confirmation of inhibitors of MEK5 binding to human MEKK3; bead flow cytometry, Alexa488-MEK5 binding to MEKK3; active compounds read low; 5,900 tested, 1.8% active; shares compounds with MEKK3 PB1 HTS; binding response (% of control), % at 10 µM; AID 1894;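 active means binding response below 72% of control, or above a set upper limit, though filed actives all read lower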;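 further: lower values mean stronger disruption of MEK5 binding to MEKK3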
# A number is an active result; n = inactive; x = no result shown; [ ] = remark or other dose. An excerpt weighted towards active compounds, which were near 2.9% of everything screened.
SMILES,MEKK2 mut-MEK5,Beta2AR agonist,MEKK2wt PB1 HTS,MEKK3 PB1 HTS,GRK2 inh,MEKK2wt confirm,MEKK2mut confirm,MEKK3 confirm
CCc1ccccc1NC(=O)CN(c1ccc(OC)cc1OC)S(=O)(=O)c1ccccc1,n,n,n,n,n,x,x,x
COC(=O)CS(=O)(=O)c1nnc([C@H](Cc2ccccc2)NC(=O)OC(C)(C)C)o1,n,n,n,n,n,x,x,x
CCOc1ccc(S(=O)(=O)N2CCOCC2)cc1NC(=O)CN1C(=O)NC(CC)(c2ccccc2)C1=O (configuration not stated),n,n,n,n,n,x,x,x
COc1ccc(CN2CCN(C(c3ccc(F)cc3)c3ccc(F)cc3)CC2)c(OC)c1OC,n,n,183,n,n,n,n,n
O=C(NNC(=S)NC1CCCCC1)c1sc2ccccc2c1Cl,n,n,n,n,n,x,x,x
COc1ccc(NC(=O)c2c[nH]n3c(=O)cc(C4CCN(C(=O)OC(C)(C)C)CC4)nc23)cc1Cl,n,n,n,n,n,x,x,x
O=C1NC(=O)C2(CCCC2c2ccccc2)N1 (configuration not stated),x,n,x,x,x,x,x,x
CCn1cc(CN2CCCC(C(=O)Nc3cccc(-c4cc5ccccc5[nH]4)c3)C2)c(C)n1 (configuration not stated),n,n,154,n,n,n,n,n
Cn1c(CNC(=O)c2ccco2)nnc1SCC(=O)c1ccc(Br)cc1,n,n,n,n,n,x,x,x
C=CCc1ccccc1OCC(=O)O,n,n,n,45.0[inhibitor],n,n,n,n
COc1ccc(-c2csc(NC(=O)COC(=O)C3=COCCO3)n2)cc1,n,n,n,n,n,x,x,x
CCCSc1ccc([C@@H]2[C@@H]3C(=O)N(C)C(=O)[C@@H]3[C@]3(C(=O)OC)CCCN23)cc1OC,x,n,x,x,n,x,x,x
O=C(CN1CCN(c2ccc(O)cc2)CC1)Nc1ccc2c(c1)OCCCO2,x,n,x,x,n,x,x,x
CCn1ncc(CN2CCCC(C(=O)c3cccc(OC(C)C)c3)C2)c1C (configuration not stated),n,n,n,n,n,x,x,x
O=C(NC(NC(=S)Nc1ccc(Cl)cc1Cl)C(Cl)(Cl)Cl)c1cccc([N+](=O)[O-])c1 (configuration not stated),n,n,145,141,n,n,n,n
CN(C)CCn1cnc2c(c1=N)C(c1ccccc1)c1ccc3ccccc3c1O2 (configuration not stated),n,n,142,n,n,n,n,n
CC(C)N1CCN(C(=O)c2ccc(OC3CCN(CCc4ccccc4)CC3)cc2)CC1,n,n,n,n,n,x,x,x
O=C(COC(=O)/C=C/c1cccc(Cl)c1)NCCC1=CCCCC1,n,n,n,130,n,n,n,n
COc1ccc(/C=C2\SC(=S)N(CCC(=O)N3CCCCC3)C2=O)cc1,n,n,n,n,n,x,x,x
CC(C)(C)OC(=O)N1CCC(c2cc(=O)n3[nH]cc(C(=O)Nc4ccc(F)c(Cl)c4)c3n2)CC1,n,n,n,129,n,n,n,n
Cc1c(C(=O)N(Cc2ccccc2)Cc2cccs2)cnn1-c1ccc(Cl)cc1,n,n,n,132,n,n,n,n
CC1(CCCN2C(=O)c3ccccc3C2=O)OCCO1,x,n,x,x,n,x,x,x
O=C1Nc2ccc(Cl)cc2C(C#CC2CC2)(C(F)(F)F)O1 (configuration not stated),n,n,n,n,n,x,x,x
O=C(O)COc1ccccc1Cc1ccccc1,n,n,n,n,n,x,x,x
OCCNCc1ccc(OCc2ccc(Cl)cc2Cl)cc1,n,n,138,n,n,n,n,n
SMILES,MEKK2 mut-MEK5,Beta2AR agonist,MEKK2wt PB1 HTS,MEKK3 PB1 HTS,GRK2 inh,MEKK2wt confirm,MEKK2mut confirm,MEKK3 confirm
CCN(C(=O)COC(=O)c1cc(-c2ccc3cc(OC)ccc3c2)nc2ccccc12)C1CCS(=O)(=O)C1 (configuration not stated),n,x,n,n,n,x,x,x
CCCc1nn(C)c(C(=O)Nc2cccc3ccccc23)c1Cl,n,n,n,131.0,n,n,n,n
COc1ccc(S(=O)(=O)N2CCOCC2)cc1NC(=O)c1cccc(-n2cccc2)c1,x,n,x,x,n,x,x,x
COc1cccc(C(=O)NCCCN2CCN(CCCNC(=O)c3cccc(OC)c3)CC2)c1,n,n,n,128,n,n,n,n
COCCn1nnnc1C(c1ccc(OC)cc1)N1CCN(c2ccccc2F)CC1 (configuration not stated),n,n,n,122,n,n,n,n
CC(NC(=O)CN(Cc1ccccc1)S(=O)(=O)c1ccccc1)c1cccnc1 (configuration not stated),x,n,x,x,n,x,x,x
COc1ccc(/C=C2\Sc3ccc(C(=O)N4CCc5ccccc5C4)cc3N(C)C2=O)cc1,n,x,n,130,n,n,n,n
COc1ccc(C2=NN(C(=O)c3cccs3)C(c3ccccc3O)C2)cc1 (configuration not stated),n,n,n,50[inhibitor],n,n,n,n
CC1(C)CC(=O)C(N=Nc2ccc(Br)cc2)=C(O)C1,n,n,n,n,n,x,x,x
O=C(c1ccc(Cl)cc1)c1ccc(CN2C(=O)c3ccccc3C2=O)o1,n,n,2.0[inhibitor],2.0[inhibitor],n,n,n,n
CC1=C(C(N)=O)C(c2cccs2)n2ncnc2N1 (configuration not stated),n,n,n,n,n,x,x,x
CCc1ccccc1NC(=O)CN(C)C(=O)Cn1ncc(Cl)c(Cl)c1=O,n,n,n,133,n,n,n,n
COc1cc(/C=N/N=C/c2cc(OC)c(O)c(OC)c2)cc(OC)c1O,n,n,n,n,n,x,x,x
CC(C)N(C(=O)[C@H]1C[C@H](CC(=O)NCCc2ccccn2)C(=O)N2CCc3c([nH]c4cc(CCC(=O)N(C)C)ccc34)[C@]12C)C(C)C,x,n,x,x,n,x,x,x
Cn1nnnc1SCC(=O)Nc1ccccc1Br,n,n,n,n,n,x,x,x
Cc1ccc(CNC(=O)C(=O)NCC(c2ccco2)N2CCOCC2)cc1 (configuration not stated),n,n,n,129,n,n,n,n
Cc1c(Cl)cccc1N1CC(C)(C)C1=O,n,n,n,n,n,x,x,x
O=C(Nc1ccc(N2CCOCC2)cc1)C1CCCCC1,n,n,n,82.0[inhibitor],n,n,n,n
CN1CCN(c2nc3cc(C(F)(F)F)ccc3n3cccc23)CC1,n,x,140.0,n,n,n,n,n
Cc1cccc(-c2cc3nc4c(c(NCc5ccco5)n3n2)CCCC4)c1,n,n,136,n,n,n,n,n
O=C(NC1CCCC1)c1ccccc1OCc1ccccc1,n,n,n,63.0[inhibitor],n,n,n,n
CC(NC(=O)CN(C)Cc1cccc(Cl)c1)c1ccccc1 (configuration not stated),n,n,n,n,n,x,x,x
Cc1ccnc(N=O)c1,x,n,x,x,n,x,x,x

# High-throughput results deposited in PubChem BioAssay by NMMLSC.
